Screening data deposited in PubChem BioAssay by several laboratories.
ADAM10 inh – human ADAM10 inhibitors, primary screen, biochemical, QFRET, HTS | Disintegrin and metalloproteinase domain-containing protein 10 (Homo sapiens), O14672 | recombinant ADAM10, EDANS/DABCYL FRET peptide cleavage, 3 h | inhibition, % at 7 µM | 370,000 tested, 0.62% active;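 active = inhibition above a per-campaign cutoff equal to the mean of compounds falling between control-based bounds plus 3 SD, cut at about 20% in these data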;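 also: 0% = DMSO wells while the 100% control is not disclosed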
rCAG RNA binder – binders of r(CAG) RNA repeats, primary screen, biochemical, fluorescence | r(CAG) RNA repeat, TO-PRO-1 dye displacement fluorescence | inhibition, % at 3 µM | 370,000 tested, 1.3% active | AID 651821, 2012;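 active = inhibition above the plate cutoff, the mean of all test compounds on that plate plus 3 SD, cut at about 35% in these data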;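 also: 0% = DMSO alone and 100% = 100 µM mitoxantrone as full dye displacement; higher means more dye released from RNA so lower well fluorescence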
KLK7 zymogen act – proKLK7 zymogen activators, primary screen, biochemical, fluorescence intensity | Kallikrein-7 (Homo sapiens), P49862 | purified proKLK7, EDANS-DABCYL substrate fluorescence; 100% is mature enzyme control, 0% vehicle | activation, % at 7 µM | 370,000 tested, 0.9% active;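 active = activation above the mean of all tested compounds plus 3 SD, computed per campaign excluding outliers beyond control limits, cut at about 13% in these data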
AHR act – AHR activators, primary screen, cell-based, luminescence, luciferase reporter, human; Aryl hydrocarbon receptor (Homo sapiens), P35869; AHR-responsive luciferase reporter cells; activation, % at 5 µM; 320,000 tested, 2.5% active; AID 2796, 2010; in the data active = activation above about 47%;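 also: 0% = vehicle wells and 100% = reference agonist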
ADAM17 inh – ADAM17 inhibitors, primary screen, biochemical, QFRET; Disintegrin and metalloproteinase domain-containing protein 17 (Homo sapiens), P78536; recombinant ADAM17, EDANS/DABCYL FRET peptide cleavage; inhibition, % at 6.95 µM; 370,000 tested, 0.83% active;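 active = inhibition above the mean of compounds lying between control limits plus 3 SD, set per campaign, cut at about 8.5% in these data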;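 also: 0% = DMSO-only wells as the low control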
Target sequence (P78536 215-824 limits assumed): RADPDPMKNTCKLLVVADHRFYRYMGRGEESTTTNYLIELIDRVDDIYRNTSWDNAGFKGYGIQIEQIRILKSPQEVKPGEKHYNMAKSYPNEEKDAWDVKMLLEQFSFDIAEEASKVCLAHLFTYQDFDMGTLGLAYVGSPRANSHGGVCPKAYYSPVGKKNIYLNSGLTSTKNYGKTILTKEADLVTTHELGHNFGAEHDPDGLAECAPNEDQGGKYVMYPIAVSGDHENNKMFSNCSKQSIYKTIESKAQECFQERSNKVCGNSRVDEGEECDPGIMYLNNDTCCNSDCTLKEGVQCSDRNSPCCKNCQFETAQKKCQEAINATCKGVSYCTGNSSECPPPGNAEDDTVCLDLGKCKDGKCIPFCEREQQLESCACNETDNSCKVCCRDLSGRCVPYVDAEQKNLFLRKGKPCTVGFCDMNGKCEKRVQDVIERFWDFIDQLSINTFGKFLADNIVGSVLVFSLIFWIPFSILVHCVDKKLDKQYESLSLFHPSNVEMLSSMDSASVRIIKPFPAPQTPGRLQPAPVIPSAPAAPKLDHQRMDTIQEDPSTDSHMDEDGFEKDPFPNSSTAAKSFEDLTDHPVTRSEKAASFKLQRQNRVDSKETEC
NR3A LBD binder – binders of NR3A ligand-binding domain, primary screen, biophysical, differential scanning fluorimetry, uHTS. NR3A LBD differential scanning fluorimetry, Tm shift; 0% = protein alone, 100% = glycine-bound protein. Glutamate receptor ionotropic, NMDA 3A (GRIN3A) ligand-binding domain. 340,000 tested, 2.5% active. Tm shift relative to glycine control, % at 25 µM;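 active = melting temperature shift of at least 10% of the positive control shift, at one fixed dose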
Active calls of the source: *; x = no result given. Shown are actives, neighbours in structure and some others; about 7% of the full set was active somewhere.

SMILES | ADAM10 inh | rCAG RNA binder | KLK7 zymogen act | AHR act | ADAM17 inh | NR3A LBD binder
COc1ccc(N(CC(=O)Nc2cccc(F)c2)S(=O)(=O)c2c(C)[nH]c(=O)[nH]c2=O)cc1 | -8 | 13 | 0 | 1 | 5 | -3
CCc1nnc(NC(=O)/C=C/c2cccs2)s1 | 8 | -1 | 1 | 52* | -5 | 0
Cn1c(SCC(=O)Nc2nccs2)nnc1-c1ccc(S(=O)(=O)N2CCCC2)cc1 | -3 | -4 | 0 | 3 | -4 | 1
COc1ccc(/C=N/NC(=S)NCCc2ccccc2)cc1 | 5 | 3 | 0 | 13 | 2 | -2
COC(=O)[C@]12C[C@H](CC(=O)N3CCN(C(=O)C4CC4)CC3)C(=O)N(Cc3ccc(Cl)cc3Cl)C1=C[C@H](C(C)C)O[C@@H]2C1CC1 | 10 | 5 | 1 | x | 1 | x
CN1CCc2c(sc(/N=C/c3c[nH]c4ccccc34)c2C(N)=O)C1 | -168 | 3 | 1 | 76* | -73 | 0
CCCCSc1nnc(CSc2nc3nc(C)cc(C)n3n2)o1 | 1 | -5 | 0 | 4 | -6 | 12*
c1ccc(-c2nc(NCc3cccs3)c3ccccc3n2)cc1 | 19 | 8 | 1 | 13 | 6 | 18*
O=C(CNc1cccc2ccccc12)N/N=C/c1ccc(OC(=O)/C=C/c2ccco2)cc1 | -19 | 18 | 1 | x | -6 | 6
O=C(/C=C/c1ccco1)NC(=S)Nc1cc(-c2nc3ccccc3s2)ccc1Cl | 3 | 46* | -1 | 30 | -9 | 18*
CCCSc1cc(NCCOC(C)=O)c([N+](=O)[O-])c2nonc12 | -6 | 1 | 0 | -2 | -4 | 13*
Oc1ccc(Nc2ncnc3ccccc23)cc1 | -4 | 0 | 0 | x | 4 | -5
CC(=O)c1cccc(Nc2nc(-c3cccc([N+](=O)[O-])c3)cs2)c1 | 4 | 12 | 0 | 46 | -3 | 20*
CC(O)c1cccc(NC(=O)Nc2cccc(NC(=O)Nc3cccc(C(C)O)c3)c2)c1 (configuration not stated) | -3 | 11 | 0 | x | 0 | 27*
FC(F)(F)c1ccccc1NC(=S)OC1CCC12CCC(c1ccccc1)CC2 (configuration not stated) | -8 | 10 | 1 | x | -3 | x
CCN1C(=O)c2ccc(C(=O)Nc3ccc(O)cc3C)cc2C1=O | 1 | 0 | 0 | 0 | -4 | 0
COc1cccc(CNC(=O)CN2CCCc3ccccc32)c1 | -9 | 1 | 0 | x | -3 | x
Nc1nc2c(ncn2[C@@H]2O[C@H](C(=O)N[C@@H](Cc3ccccc3)C(=O)NCC3CCCCC3)[C@@H](O)[C@H]2O)c(=O)[nH]1 | -8 | 10 | 1 | x | -5 | x
S=c1[nH]c(-c2ccccc2)cn1/N=C/c1cccs1 | -32 | 5 | 0 | 67* | -11 | -1
C/C(=N/NC(=O)c1ccc(Br)o1)c1ccncc1 | -8 | -1 | -1 | 50* | -4 | 0
CC1CC1C(=O)N1CCC(Oc2cccnc2)CC1 (configuration not stated) | -2 | -1 | 0 | x | -3 | x
Cc1ccsc1/C=C1\CCc2ccccc2C1=O | -1 | 3 | 0 | 50* | -5 | 1
COc1ccc(NC(=S)N(Cc2ccc(C(=O)O)cc2)Cc2ccc(OC)c(OC)c2)cc1 | -9 | 9 | 0 | 5 | 2 | 2
CCn1nc(NC(=O)C2CCCO2)c2cc3cc(C)ccc3nc21 (configuration not stated) | -220 | -2 | 9 | 67* | -51 | -2
Cc1cc(NC(=O)COC(=O)c2ccc(OC(F)(F)F)cc2)no1 | -14 | -2 | -1 | 0 | -4 | 2
